Results filed as inconclusive are left out. Values without a mark were called inactive. Active and inactive are the calls of the source. The call rests on the fitted dose curve; in most records, active means well fitted curve in the direction sought with a large enough effect in the repeat runs; inconclusive means weak or mixed curves; inactive means no such curve, though single readings can be large; an effect the other way counts as inactive or inconclusive.

From PubChem BioAssay (Tox21) come the findings set out here.

Assay [1] can be described thus: qHTS RealTime-Glo MT Cell Viability Assay in HepG2 cells - 40 hour (AID 1224870). Further: nearly all actives have a fitted effect of over 50% in size. In a few lines: (§1)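 HepG2 cells (600/well) mixed with RealTime-Glo MT reagent, settled 5 h at 37 C/5% CO2 before compound addition. Nonlytic NanoLuc luminescence from viable-cell prosubstrate reduction read repeatedly during 40 h treatment at 37 C.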
(In general: Quantitative high-throughput screening tests each substance at several concentrations.)

Assay [2] can be described thus: A CellTox Green Cytotoxicity Assay to monitor cytotoxicity in HEK293 cells - 40 hour (AID 1224871). Further: nearly all actives have a fitted effect of over 45% in size. In a few lines: (§2)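 Cytotoxicity was tracked continuously in HEK293 cells by a DNA-binding dye excluded from viable cells. Compounds were transferred in DMSO 5 h after seeding; fluorescence was recorded at intervals up to 40 h.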
A short description of assay [3]: qHTS RealTime-Glo MT Cell Viability Assay in HEK293 cells - 16 hour (AID 1224872). Further: top concentration of the series differs between compounds; nearly all actives have a fitted effect of over 50% in size. In a few lines:
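Quantitative high-throughput screen of the Tox21 10K library in HEK293: cells and RealTime-Glo reagents plated together, compound added at 5 h, luminescence monitored through 40 h at 37 C.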

A short description of assay [4]: qHTS RealTime-Glo MT Cell Viability Assay in HepG2 cells - 8 hour (AID 1224873). Further: nearly all actives have a fitted effect of over 55% in size. The procedure, abridged:
as §1

A short description of assay [5]: qHTS RealTime-Glo MT Cell Viability Assay in HEK293 cells - 40 hour (AID 1224874). Further: nearly all actives have a fitted effect of over 50% in size. To be noted: RealTime-Glo luminescence; max response: active compounds read low. The procedure, abridged:
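Nonlytic bioluminescent viability monitoring. HEK293 at 600 cells/well with reagent; 5 h settle; compound transfer by pintool; plates held at 37 C and read at set time points.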

The nature of assay [6]: A CellTox Green Cytotoxicity Assay to monitor cytotoxicity in HEK293 cells - 24 hour (AID 1224875). Further: nearly all actives have a fitted effect of over 45% in size. Further: potency means the concentration at half of the fitted maximal effect. On activity change: series mostly up to about 77 µM. In a few lines: as §2
Assay [7] is described as follows: qHTS RealTime-Glo MT Cell Viability Assay in HepG2 cells - 32 hour (AID 1224877). Further: nearly all actives have a fitted effect of over 55% in size. The procedure, abridged: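 Compound treatment began 5 h after plating HepG2 cells (600/well) with NanoLuc luciferase and prosubstrate. Plates stayed at 37 C for 40 h; luminescence was captured at six time points, 0 h through 40 h.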
A short description of assay [8]: A CellTox Green Cytotoxicity Assay to monitor cytotoxicity in HepG2 cells - 24 hour (AID 1224878). Further: nearly all actives have a fitted effect of over 45% in size. The procedure, abridged: (§3)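 Real-time, homogeneous cytotoxicity readout: dead-cell DNA staining by CellTox Green in HepG2 monolayers, fluorescence measured at timed intervals up to 40 h of continuous compound exposure.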
Assay [9] can be described thus: A CellTox Green Cytotoxicity Assay to monitor cytotoxicity in HepG2 cells - 40 hour (AID 1224879). Further: nearly all actives have a fitted effect of over 40% in size. The procedure, abridged:
as §3

The nature of assay [10]: A CellTox Green Cytotoxicity Assay to monitor cytotoxicity in HepG2 cells - 16 hour (AID 1224876). Further: nearly all actives have a fitted effect of over 45% in size. In a few lines: as §3
On the % scale 0 is the no-effect control and ±100 the full control effect.

Regarding `C=C(C)C(=O)OCCCCCCCCCCCCCCCCCC`, the values for the activity change, negative = cytotoxic in [1] and in [7] were 13.1% [at 15.8 µM] and 6.06% [at 15.8 µM], respectively. Moreover, the cytotoxicity increase in [2] is 0.266% [at 15.8 µM]; in [9] it was 2.24% [at 15.8 µM]. Further, the activity change, negative = cytotoxicity in assay [3] is 9.27% [at 15.8 µM]. In assay [4], the viability change, negative = cytotoxic was -0.392% [at 15.8 µM]. Moreover, the max response in assay [5] is 3.5%. For the same molecule, the activity change in assay [6] is 0.0651% [at 15.8 µM, active compounds read high]. Besides, in assay [8], the cytotoxicity is -0.0576% [at 15.8 µM].
`C[C@H](O)C(=O)Nc1c(I)c(C(=O)NC(CO)CO)c(I)c(C(=O)NC(CO)CO)c1I`: the Potency result in [1], in assay [2], in assay [3], in [6], in assay [10] and in assay [7] was “inactive” each time. Moreover, in assay [9], the Potency result was “inactive”. For the same molecule, in [4], the result was inactive. Besides, the max response in [5] is 4.24%.
Consider `O=C(O)c1ccccc1-c1ccc(C(F)(F)F)cc1`, for which the Potency result in [1], in [2], in [3], in assay [6], in assay [10] and in [7] was “inactive” each time. For the same molecule, the Potency result in assay [8] and in assay [9] was “inactive” throughout. The molecule was classed as inactive in assay [4]. Further, the max response in [5] was 7.22%.
Take `CC(=O)OC(C)(C)C`: the Potency entry in assay [1], in assay [2], in [3], in [6], in assay [7] and in assay [8] was “inactive” in each case. Further, the Potency entry in assay [9] was “inactive”. Besides, in assay [4], the molecule was called inactive. Further, the max response in assay [5] was 8.31%.
With `C1=C\CC/C=C\CC/C=C\CC/1`, the Potency entry in assay [1], in assay [2], in [3], in [6], in assay [7] and in [8] was “inactive” in each case. The Potency entry in assay [9] was “inactive”. The outcome in [4] was inactive. For the same molecule, the max response in assay [5] was 24.2%.
For `NCCN1CCNC1=O`, the Potency result in [1], in assay [2], in [3], in assay [6], in assay [10] and in assay [7] was “inactive” each time. For the same molecule, the Potency entry in assay [8] and in [9] was “inactive” in each case. The outcome in assay [4] was inactive. The max response in [5] was 0.993%.
Take `Cc1nccn1CC1CCc2c(c3ccccc3n2C)C1=O` (configuration not stated): the Potency result in [1], in assay [2], in [3], in assay [6], in assay [10] and in assay [7] was “inactive” throughout. Besides, the Potency result in assay [8] and in assay [9] was “inactive” throughout. Further, the molecule was called inactive in assay [4]. For the same molecule, in [5], the max response was -14.4%.
On to `CC(C)CCCC(C)CCCC(C)CCCCC(C)CCCC(C)CCCC(C)C` (configuration not stated), for which the Potency result in assay [1], in assay [2], in [3], in assay [6], in [10] and in [7] was “inactive” in each case. The Potency result in assay [8] and in assay [9] was “inactive” throughout. Further, the result in assay [4] was inactive. Also, in [5], the max response was 3.24%.
Turning to `CC(C)(C)CC(C)(C)N`, the Potency entry in [1], in [2], in assay [3], in [6], in [10] and in assay [7] was “inactive” each time. Moreover, the Potency result in assay [9] is “inactive”. The molecule was classed as inactive in assay [4]. The max response in assay [5] was 11.1%.
For `CC(C)N1C(=O)c2ccccc2C1=O`, the Potency entry in assay [1], in assay [2], in [3], in assay [6], in [10] and in assay [7] was “inactive” throughout. The Potency result in assay [9] was “inactive”. Also, the outcome in assay [4] was inactive. The max response in [5] was 4.79%.
On to `CC/C=C\C#N`, for which the Potency entry in assay [1], in [2], in assay [3], in assay [6], in [10] and in assay [7] was “inactive” in each case. The Potency result in assay [8] and in [9] was “inactive” in each case. Besides, the molecule was classed as inactive in assay [4]. For the same molecule, the max response in assay [5] was 20.1%.
As for `CC(C)(C)OC(=O)N1C[C@@H](F)C[C@H]1C(=O)O`, the Potency entry in assay [1], in [2], in assay [3], in assay [6], in assay [10] and in assay [7] was “inactive” each time. Besides, the Potency entry in [8] and in assay [9] was “inactive” in each case. Moreover, in assay [4], the call was inactive. Further, the max response in assay [5] was 2.11%.
Regarding `C#CC(O)CCCCC` (configuration not stated), the Potency entry in assay [1], in [2], in assay [3], in assay [6], in assay [10] and in [7] was “inactive” each time. In addition, the Potency entry in assay [8] and in [9] was “inactive” throughout. The outcome in assay [4] was inactive. For the same molecule, in [5], the max response is 8.88%.
For the molecule `NCC[C@H](O)C(=O)N[C@@H]1C[C@H](N)[C@@H](O[C@H]2O[C@H](CN)[C@@H](O)[C@H](O)[C@H]2O)[C@H](O)[C@H]1O[C@H]1O[C@H](CO)[C@@H](O)[C@H](N)[C@H]1O`, the activity change, negative = cytotoxic in assay [1] is -0.912% [at 0.29 µM]; in [7], -1.54% [at 0.29 µM]. The cytotoxicity increase is -3.46% [at 0.29 µM] in [2], -3.16% [at 0.29 µM] in assay [10] and -4.11% [at 0.29 µM] in assay [9]. The activity change, negative = cytotoxicity in assay [3] was -0.0333% [at 0.29 µM]. Besides, the viability change, negative = cytotoxic in assay [4] was -0.5% [at 0.29 µM]. Also, the max response in assay [5] was 5.14%. The activity change in assay [6] is 2.36% [at 0.29 µM, active compounds read high].
As to `CN(C)CCn1nnnc1SCC1=C(C(=O)O)N2C(=O)[C@@H](NC(=O)Cc3csc(N)n3)[C@H]2SC1`, the Potency result in assay [1], in assay [2], in assay [3], in [6], in [7] and in [8] was “inactive” throughout. Moreover, the Potency result in [9] is “inactive”. Further, in assay [4], the molecule was classed as inactive. Also, in [5], the max response was 13.3%.
For `O=C(CCOCCOCCOCCOCCC(=O)Nc1c(I)cc(I)c(C(=O)O)c1I)Nc1c(I)cc(I)c(C(=O)O)c1I`, the Potency result in assay [1], in assay [2], in [3], in [6], in assay [10] and in assay [7] was “inactive” each time. Moreover, the Potency result in assay [8] and in assay [9] was “inactive” in each case. For the same molecule, the result in assay [4] was inactive. In addition, the max response in [5] was -0.881%.
Consider `CC(O)CN(CCCN(C)C)CCCN(C)C` (configuration not stated), for which the Potency result in assay [1], in [2], in [3], in assay [6], in assay [7] and in [8] was “inactive” throughout. Also, the Potency entry in [9] is “inactive”. The outcome in [4] was inactive. In assay [5], the max response was -1.59%.
Consider `C1C2OC2C2C1C1CC2C2OC12` (configuration not stated), for which the Potency result in assay [1], in assay [2], in assay [3], in [6], in assay [10] and in assay [7] was “inactive” throughout. For the same molecule, the Potency entry in assay [8] and in assay [9] was “inactive” in each case. Moreover, the outcome in assay [4] was inactive. For the same molecule, the max response in [5] is 2.43%.
On to `CCCCC=O`, for which the Potency result in [1], in assay [2], in assay [3], in assay [6], in [7] and in [8] was “inactive” each time. In assay [9], the Potency result is “inactive”. In addition, the result in assay [4] was inactive. In addition, the max response in assay [5] was 2.57%.
Regarding `Oc1ccc2c(c1)OC[C@@H](N1CCC(O)(c3ccc(F)cc3)CC1)[C@H]2O`, the Potency entry in assay [1], in assay [2], in assay [3], in assay [6], in assay [10] and in assay [7] was “inactive” in each case. The Potency result in assay [9] was “inactive”. Further, in [4], the molecule was called inactive. For the same molecule, the max response in [5] is -13.9%.
Take `C=C(C)C(=O)NCCCN(C)C`: the Potency result in [1], in [2], in assay [3], in assay [7], in assay [8] and in assay [9] was “inactive” each time. Further, in assay [4], the molecule was classed as inactive. Besides, the max response in [5] was 9.44%. In addition, in assay [6], the Potency is 34.7 nM (active).
In the case of `OCc1ccccn1`, the Potency result in [1], in assay [2], in assay [3], in [6], in assay [10] and in assay [7] was “inactive” in each case. Besides, the Potency result in [8] and in assay [9] was “inactive” each time. The molecule was classed as inactive in assay [4]. Further, the max response in assay [5] is 11.2%.
Take `CCN1CCN(c2cc3c(cc2F)c(=O)c(C(=O)O)cn3C2CC2)CC1`: the Potency result in assay [1], in assay [2], in assay [3], in [6], in assay [10] and in assay [7] was “inactive” each time. Moreover, in assay [9], the Potency entry is “inactive”. Besides, in [4], the molecule was classed as inactive. Besides, in [5], the max response is -0.866%.
